Compound activity deposited in PubChem by National Center for Advancing Translational Sciences (NCATS).
Shown are actives, neighbours in structure and some others; about 11% of the full set was active somewhere.
AMA1 RON2 block: inhibitors of Plasmodium falciparum AMA1-RON2 interaction | AlphaScreen AMA1-biotinylated RON2 peptide binding | Potency, µM (highest dose often 58.2 µM), without a hit: at the top dose activity change, negative = inhibition, actives largely listed as inhibitors | 0.2% of 360,000 active | AID 720542;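 also: 0% = vehicle wells and -100% = peptide control; nearly all actives have a fitted effect of over 45% in size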
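AMA1 (3D7) with his tag at 25 nM final met compounds first, then biotinylated RON2 peptide at 25 nM; detection used donor plus acceptor beads, 10 µg/mL apiece, read by AlphaScreen after 30 min at room temperature.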
NS1 function inh: inhibitors of influenza NS1 protein function. 0.4% of 270,000 active. Potency, µM (top dose mostly 46.1 µM), for inactives: at the top dose activity, positive = more growth; calls by dose curve; also: actives are rising curves; nearly all actives have a fitted effect of over 50% in size
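Compounds were scored for reversing the slow growth caused by influenza A NS1 in S. cerevisiae, measured by optical density at 600 nm. Assay medium contained 2% galactose at pH 6.0; NS1-free yeast of the same strain were the positive control.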
Sm TGR inh: S. mansoni TGR enzyme inhibition; purified TGR, DTNB reduction, TNB absorbance 405 nm; 3% of 360,000 active; Q962Y6; Potency, µM (series often up to 114 µM), inactives show at the highest dose activity change, negative = inhibition, most hits filed as inhibitors; also: % is scaled to controls: 0 for no effect and ±100 for the full control effect; nearly all actives have a fitted effect of over 60% in size
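First, TGR (20 nM dispensed) and NADPH were mixed with compound. Second, a 15 min room-temperature incubation followed. Third, further NADPH and then DTNB were added to start the reaction. Finally, TNB absorbance was monitored kinetically.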
Pf growth 96h: P. falciparum growth inhibition at 96 hour, primary screen for plastid delayed-death inhibitors. P. falciparum luciferase reporter growth, 96 h. Potency, µM (top dose mostly 28.7 µM), without a hit: at the top dose activity change, negative = inhibition, hits mostly inhibitors. 6.9% of 320,000 active. AID 504834; also: % is scaled to controls: 0 for no effect and ±100 for the full control effect
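Erythrocytes infected with luciferase-expressing P. falciparum were dispensed at 2% hematocrit and 0.05% parasitemia (final), then incubated with compounds 96 hours at 37 C in 5% CO2. Luminescence after detection reagent addition reported growth.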
Pf growth 48h: inhibits P. falciparum growth in the first generation, 48 h. P. falciparum luciferase growth in erythrocytes, 48 h. Potency, µM (series often up to 28.7 µM), for inactives: at the top dose activity change, negative = inhibition, usual class: inhibitors. 5.9% of 310,000 active; also: % is scaled to controls: 0 for no effect and ±100 for the full control effect
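Growth was read as firefly luciferase luminescence after a 48 h, 37 C, 5% CO2 exposure of compounds to reporter-bearing P. falciparum cultures (0.1% parasitemia, 2% hematocrit final) in Albumax-supplemented RPMI 1640.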
Numbers without * were called inactive; [ ] = remark or other dose. Unless noted, calls follow the shape of the dose curve; as a rule, active = well fitted curve in the direction sought with a large enough effect; inconclusive = small, poorly fitted or top-dose-only effect, or another doubt; inactive = no such curve, though single readings can be large; an effect the other way counts as inactive or inconclusive. Potency is read from the fitted curve at half-maximal effect.

`CS(=O)(=O)Oc1ccc(Br)c2cccnc12` gave AMA1 RON2 block -1%, NS1 function inh -3%, Sm TGR inh -20%, Pf growth 96h 0% and Pf growth 48h -2%.
O=C(NCc1ccco1)c1sc2cc(Cl)ccc2c1Cl was read as AMA1 RON2 block 4%, NS1 function inh -8%, Sm TGR inh 40µM*, Pf growth 96h inactive and Pf growth 48h 18%.
For Cc1cc(C(F)F)nn1CC(=O)NC1C(=O)N2C(C(=O)O)=C(CSc3nnnn3C)CSC12 (centres undefined) the results were AMA1 RON2 block 30%, Sm TGR inh 14µM*, Pf growth 96h 34% and Pf growth 48h -12%.
C=CCc1ccccc1OCC(=O)NNC(=S)NCc1ccccc1 was read as AMA1 RON2 block 20%, NS1 function inh inconclusive, Sm TGR inh 8%, Pf growth 96h 10µM* and Pf growth 48h 37%.
For Cc1nn(CC(=O)c2ccc(Cl)s2)c(C)c1[N+](=O)[O-] the results were AMA1 RON2 block -5%, Sm TGR inh 7%, Pf growth 96h 5% and Pf growth 48h 7%.
CCOc1ccc(N2C(=O)CC(N(CCc3ccc(S(N)(=O)=O)cc3)C(C)=O)C2=O)cc1 (centres undefined) was read as AMA1 RON2 block 20%, NS1 function inh -5%, Sm TGR inh 19%, Pf growth 96h 8% and Pf growth 48h 3.7µM*.
`COc1ccc(C2CC(=O)C(C=NCCN3CCNCC3)=C(O)C2)cc1OC` (centres undefined) gave NS1 function inh 3%, Sm TGR inh inconclusive, Pf growth 96h 13µM* and Pf growth 48h -1%.
`COc1cc(OC)cc(C(=O)NC(=S)NCCc2ccccc2)c1` gave AMA1 RON2 block 32%, NS1 function inh 19%, Sm TGR inh 10µM*, Pf growth 96h -19% and Pf growth 48h -10%.
Screening CC1=C(C(=O)Nc2ccccc2)C(c2ccco2)C(C#N)=C(SCc2ccccc2)N1 (centres undefined) returned NS1 function inh -2%, Sm TGR inh -10% and Pf growth 48h 8.3µM*.
Screening CSc1ccc(CCNC(=O)C(C)n2nc(C)c3sc4ccccc4c3c2=O)cc1 (centres undefined) returned Sm TGR inh 1%.
For C=CCc1cc(Cl)ccc1OCCOCCNC(C)(C)C the results were AMA1 RON2 block 3%, NS1 function inh -5%, Pf growth 96h 3% and Pf growth 48h 13µM*.
`CCOC(=O)C1CCN(Cc2cccc(OCc3ccccc3)c2)CC1` gave AMA1 RON2 block -2%, NS1 function inh -4%, Sm TGR inh 0%, Pf growth 96h inconclusive and Pf growth 48h -5%.
For COC(=O)C1=C(C)N(CCC2=CCCCC2)C(=O)C1 the results were AMA1 RON2 block -3%, NS1 function inh 24%, Sm TGR inh 32µM* and Pf growth 48h -5%.
`CC1=CC(=O)N(c2ccc(C)cc2)C1c1ccc(Cl)cc1` (centres undefined) gave AMA1 RON2 block -3%, NS1 function inh -1%, Sm TGR inh 1%, Pf growth 96h inconclusive and Pf growth 48h inconclusive.
`CC1CCc2nn(CC(=O)Nc3cccc(C(F)(F)F)c3)c(=O)cc2C1` (centres undefined) gave Sm TGR inh 12%.
For OC(COCC1COc2ccccc2O1)CN1CCN(c2ccccc2F)CC1 (centres undefined) the results were AMA1 RON2 block 3%, NS1 function inh -16%, Sm TGR inh -7%, Pf growth 96h 7.4µM* and Pf growth 48h 31%.
COCCCn1c(=NC(=O)c2ccncc2)c(C#N)cc2c(=O)n3cccc(C)c3nc21 was read as AMA1 RON2 block 15%, NS1 function inh 14%, Sm TGR inh -15%, Pf growth 96h 3% and Pf growth 48h 2.9µM*.
CCC(Sc1nc2ccsc2c(=O)n1-c1ccc(Cl)c(C)c1)C(=O)NCc1ccco1 (centres undefined) was read as AMA1 RON2 block -11%, NS1 function inh 19%, Sm TGR inh inconclusive, Pf growth 96h 12µM* and Pf growth 48h 13µM*.
Cc1ccc(NC(=O)N2CCCC2C(=O)Nc2c(C)cc(C)cc2C)cc1 (centres undefined) was read as AMA1 RON2 block 2%, NS1 function inh -4%, Sm TGR inh -5%, Pf growth 96h -20% and Pf growth 48h 22%.
For CCOc1ccc(-c2cc(CCCC(=O)NCCc3ccc(Cl)cc3)no2)cc1 the results were Sm TGR inh 6%.
For O=C1c2ccc3c4c(ccc(c24)C(=O)N1c1cccc(O)c1)C(=O)N(c1cccc(O)c1)C3=O the results were AMA1 RON2 block -3%, NS1 function inh 4%, Sm TGR inh -11%, Pf growth 96h 1µM* and Pf growth 48h 1.9µM*.
Screening COc1cccc(C(C(=O)NC2CCCCC2)N(CCN2CCOCC2)C(=O)C2COc3ccccc3O2)c1 (centres undefined) returned AMA1 RON2 block -10%, NS1 function inh 3%, Sm TGR inh 12%, Pf growth 96h 0% and Pf growth 48h -30%.
Screening COc1ccc(NC(=O)c2cc3c(Cl)nc4ccccc4c3s2)cc1OC returned AMA1 RON2 block -5%, NS1 function inh 5%, Sm TGR inh -27%, Pf growth 96h -2% and Pf growth 48h 2.1µM*.
Cc1cccc(NC(=O)c2nc[nH]c2C(=O)NCCCCCNC(=O)OC(C)(C)C)c1 was read as AMA1 RON2 block 100%, Sm TGR inh -6%, Pf growth 96h inconclusive and Pf growth 48h 2.6µM*.
Cc1cc(Br)ccc1NC(=O)CNC(=O)CSc1nccn1C was read as AMA1 RON2 block 1%.
For Cc1ccc(NC(=O)CCC(=O)NNC(=O)c2ccccc2)c(C)c1 the results were AMA1 RON2 block 14%, NS1 function inh 0%, Pf growth 96h 0% and Pf growth 48h 19%.
For Cc1ccccc1CN1C(=O)C(C)S/C1=N/N=C/c1ccco1 (centres undefined) the results were AMA1 RON2 block -22%, NS1 function inh 0%, Sm TGR inh 25µM*, Pf growth 96h -12% and Pf growth 48h inconclusive.
`CCC(C(=O)NCc1ccccc1OC)n1nc(C)n2c(cc3sccc32)c1=O` (centres undefined) gave Sm TGR inh 5%.
`Cc1c(C(=O)N(Cc2ccc(Cl)cc2)C2CCS(=O)(=O)C2)oc2ccccc12` (centres undefined) gave AMA1 RON2 block -2%, NS1 function inh 15%, Sm TGR inh 2%, Pf growth 96h 2% and Pf growth 48h 13µM*.
`Cc1ccc(Nc2nnc(SCC(=O)Nc3ccccc3[N+](=O)[O-])s2)cc1` gave AMA1 RON2 block -6%, NS1 function inh 16%, Sm TGR inh 4%, Pf growth 96h 10µM* and Pf growth 48h -15%.
`COc1cc(/C=C/C(=O)OCc2cn3cc(Cl)ccc3n2)ccc1O` gave AMA1 RON2 block 2%, NS1 function inh -2%, Sm TGR inh -28%, Pf growth 96h inconclusive and Pf growth 48h 10µM*.
